How the values were obtained:
Assay in all cases: DAPPL (digital affinity profiling via proximity ligation, sequencing); 10 mM Tris-HCl pH 7.5, 50 mM NaCl, 1 mM DTT, 4% glycerol, room temperature, 30 min; GST-TFs on glutathione beads, 16-mer random dsDNA library, 0.1% formaldehyde crosslink after washing; high values mean tight binding
Details in all cases: protein: recombinant; tags: N-terminal GST; dsDNA, one strand shown
FLI1 = molecular target: T1, FLI1 (Homo sapiens, UniProt Q01543 1-452)
T1 sequence: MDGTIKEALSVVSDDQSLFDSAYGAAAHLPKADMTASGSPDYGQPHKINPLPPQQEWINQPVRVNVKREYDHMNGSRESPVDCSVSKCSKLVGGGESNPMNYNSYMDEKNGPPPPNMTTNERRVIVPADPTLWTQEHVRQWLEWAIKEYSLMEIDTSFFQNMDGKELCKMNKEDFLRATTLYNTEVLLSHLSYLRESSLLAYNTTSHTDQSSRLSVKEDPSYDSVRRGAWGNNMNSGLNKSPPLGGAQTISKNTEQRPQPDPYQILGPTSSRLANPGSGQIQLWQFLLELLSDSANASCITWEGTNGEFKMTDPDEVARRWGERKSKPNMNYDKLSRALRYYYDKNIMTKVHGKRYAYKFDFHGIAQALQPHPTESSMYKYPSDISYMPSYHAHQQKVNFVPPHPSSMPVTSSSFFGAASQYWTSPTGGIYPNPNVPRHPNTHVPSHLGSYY
In short: (§1)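 Pools were built from human transcription factors expressed in yeast as GST fusions, captured on glutathione beads and DNA-barcoded, along with a tag-only sample. Incubation with 200 nmole of a 16-mer random double-stranded DNA library lasted 30 min at room temperature in Tris/NaCl/DTT/glycerol buffer, and was followed by washing, 0.1% formaldehyde crosslinking, proximity ligation, PCR amplification and Illumina NextSeq500 sequencing. Binding signal is the quotient of each hexamer's read frequency for a factor and its frequency for the tag-only sample.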

ELK1 = molecular target: T2, ELK1 (Homo sapiens, UniProt P19419 1-428)
T2 sequence: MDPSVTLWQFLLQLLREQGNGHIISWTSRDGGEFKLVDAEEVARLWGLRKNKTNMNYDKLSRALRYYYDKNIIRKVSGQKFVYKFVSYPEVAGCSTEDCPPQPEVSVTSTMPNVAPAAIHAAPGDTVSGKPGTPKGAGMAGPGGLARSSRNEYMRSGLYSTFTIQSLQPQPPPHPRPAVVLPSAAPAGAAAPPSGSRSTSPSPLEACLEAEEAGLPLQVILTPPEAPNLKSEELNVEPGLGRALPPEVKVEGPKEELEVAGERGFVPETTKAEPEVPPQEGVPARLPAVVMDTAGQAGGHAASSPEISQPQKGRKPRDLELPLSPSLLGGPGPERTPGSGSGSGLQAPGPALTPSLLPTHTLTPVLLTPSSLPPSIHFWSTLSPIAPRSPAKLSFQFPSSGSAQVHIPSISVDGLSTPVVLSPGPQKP
In short: as §1

ERG = molecular target: T3, ERG (Homo sapiens, UniProt P11308 1-479)
T3 sequence: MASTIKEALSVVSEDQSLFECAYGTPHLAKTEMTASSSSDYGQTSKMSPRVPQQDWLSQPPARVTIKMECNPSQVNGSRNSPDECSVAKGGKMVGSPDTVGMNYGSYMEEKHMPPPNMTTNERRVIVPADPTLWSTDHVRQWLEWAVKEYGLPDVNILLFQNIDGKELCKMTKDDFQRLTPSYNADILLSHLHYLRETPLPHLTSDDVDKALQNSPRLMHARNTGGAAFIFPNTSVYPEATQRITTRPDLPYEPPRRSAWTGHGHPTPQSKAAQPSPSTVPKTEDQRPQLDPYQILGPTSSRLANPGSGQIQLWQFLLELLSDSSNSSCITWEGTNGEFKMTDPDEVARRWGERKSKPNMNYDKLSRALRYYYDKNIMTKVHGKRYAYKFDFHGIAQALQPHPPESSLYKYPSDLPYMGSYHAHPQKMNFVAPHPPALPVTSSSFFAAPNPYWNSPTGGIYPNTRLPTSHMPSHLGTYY
In short: as §1

ELF1 = ELF1 (Homo sapiens, UniProt P32519 1-619)
In short: as §1

EHF = molecular target: T4, EHF (Homo sapiens, UniProt Q9NZC4 1-300)
T4 sequence: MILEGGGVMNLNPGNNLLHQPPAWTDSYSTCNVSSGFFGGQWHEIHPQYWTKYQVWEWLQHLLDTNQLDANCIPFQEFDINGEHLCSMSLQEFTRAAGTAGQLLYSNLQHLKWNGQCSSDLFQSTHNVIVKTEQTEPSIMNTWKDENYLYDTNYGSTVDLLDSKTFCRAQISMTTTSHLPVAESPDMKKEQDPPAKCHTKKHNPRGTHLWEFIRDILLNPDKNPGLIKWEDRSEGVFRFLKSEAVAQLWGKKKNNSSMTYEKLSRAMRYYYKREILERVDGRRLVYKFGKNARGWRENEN
In short: as §1

SPIB = SPIB (Homo sapiens, UniProt Q01892 1-262)
In short: as §1

ELK3 = molecular target: T5, ELK3 (Homo sapiens, UniProt P41970 1-407)
T5 sequence: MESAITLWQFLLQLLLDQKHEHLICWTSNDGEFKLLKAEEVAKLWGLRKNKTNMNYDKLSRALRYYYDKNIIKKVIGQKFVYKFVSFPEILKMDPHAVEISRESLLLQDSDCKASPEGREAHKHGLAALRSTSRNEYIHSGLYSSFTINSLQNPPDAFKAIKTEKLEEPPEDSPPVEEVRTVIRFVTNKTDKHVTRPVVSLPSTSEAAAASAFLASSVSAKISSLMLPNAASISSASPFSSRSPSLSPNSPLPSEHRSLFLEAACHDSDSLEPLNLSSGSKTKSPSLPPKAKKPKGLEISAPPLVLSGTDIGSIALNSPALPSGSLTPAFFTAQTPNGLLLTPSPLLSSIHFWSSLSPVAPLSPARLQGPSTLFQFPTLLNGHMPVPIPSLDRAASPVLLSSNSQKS
In short: as §1

ETV5 = ETV5 (Homo sapiens, UniProt P41161 1-510)
In short: as §1

ELF4 = ELF4 (Homo sapiens, UniProt Q99607 1-663)
In short: as §1

ETV2 = molecular target: T6, ETV2 (Homo sapiens, UniProt O00321 1-342)
T6 sequence: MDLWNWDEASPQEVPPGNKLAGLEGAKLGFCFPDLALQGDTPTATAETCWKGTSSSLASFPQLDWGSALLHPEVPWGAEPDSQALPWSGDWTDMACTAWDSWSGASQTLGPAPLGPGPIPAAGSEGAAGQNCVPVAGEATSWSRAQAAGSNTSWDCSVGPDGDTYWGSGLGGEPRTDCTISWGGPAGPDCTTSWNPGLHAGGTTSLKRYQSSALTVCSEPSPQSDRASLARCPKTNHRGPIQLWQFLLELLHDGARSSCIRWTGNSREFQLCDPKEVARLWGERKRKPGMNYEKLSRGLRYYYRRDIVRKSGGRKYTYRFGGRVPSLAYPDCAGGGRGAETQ
In short: as §1

ELF3 = molecular target: T7, ELF3 (Homo sapiens, UniProt P78545 1-371)
T7 sequence: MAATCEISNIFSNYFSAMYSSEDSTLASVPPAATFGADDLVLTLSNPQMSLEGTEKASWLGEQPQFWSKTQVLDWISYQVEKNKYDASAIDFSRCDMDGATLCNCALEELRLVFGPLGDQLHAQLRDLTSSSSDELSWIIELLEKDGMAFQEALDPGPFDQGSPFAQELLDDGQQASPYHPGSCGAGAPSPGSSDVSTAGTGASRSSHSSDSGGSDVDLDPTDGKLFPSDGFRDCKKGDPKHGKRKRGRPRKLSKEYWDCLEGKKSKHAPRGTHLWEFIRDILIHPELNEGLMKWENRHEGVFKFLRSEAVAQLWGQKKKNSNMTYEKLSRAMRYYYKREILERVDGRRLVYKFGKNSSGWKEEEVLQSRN
In short: as §1

ETV1 = ETV1 (Homo sapiens, UniProt P50549 1-477)
In short: as §1

ERF = molecular target: T8, ERF (Homo sapiens, UniProt P50548 1-548)
T8 sequence: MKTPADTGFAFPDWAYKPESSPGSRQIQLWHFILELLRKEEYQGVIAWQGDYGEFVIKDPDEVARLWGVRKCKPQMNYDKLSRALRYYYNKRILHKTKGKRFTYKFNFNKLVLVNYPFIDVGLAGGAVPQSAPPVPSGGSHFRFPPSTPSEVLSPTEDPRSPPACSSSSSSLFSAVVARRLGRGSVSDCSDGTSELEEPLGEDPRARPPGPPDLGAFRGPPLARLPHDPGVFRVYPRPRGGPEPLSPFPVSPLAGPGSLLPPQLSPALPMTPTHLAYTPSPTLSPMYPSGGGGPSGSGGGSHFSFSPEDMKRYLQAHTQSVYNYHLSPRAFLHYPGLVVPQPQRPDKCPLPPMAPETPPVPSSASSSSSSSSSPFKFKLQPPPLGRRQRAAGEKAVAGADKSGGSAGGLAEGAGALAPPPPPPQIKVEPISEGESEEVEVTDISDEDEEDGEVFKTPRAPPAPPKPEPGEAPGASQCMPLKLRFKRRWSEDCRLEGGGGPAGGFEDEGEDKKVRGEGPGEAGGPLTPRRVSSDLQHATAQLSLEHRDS
In short: as §1

ETV3L = molecular target: T9, ETV3L (Homo sapiens, UniProt Q6ZN32 1-361)
T9 sequence: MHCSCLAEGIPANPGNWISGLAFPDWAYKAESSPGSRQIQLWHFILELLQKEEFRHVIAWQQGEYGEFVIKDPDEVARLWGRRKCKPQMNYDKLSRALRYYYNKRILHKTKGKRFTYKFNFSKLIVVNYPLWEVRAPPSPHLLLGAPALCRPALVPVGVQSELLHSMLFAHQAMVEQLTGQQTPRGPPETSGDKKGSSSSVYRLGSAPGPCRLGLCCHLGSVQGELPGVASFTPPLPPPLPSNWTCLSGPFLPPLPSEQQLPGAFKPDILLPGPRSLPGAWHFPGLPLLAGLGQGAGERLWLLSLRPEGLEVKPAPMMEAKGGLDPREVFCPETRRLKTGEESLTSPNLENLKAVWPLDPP
In short: as §1

ETS2 = molecular target: T10, ETS2 (Homo sapiens, UniProt P15036 1-469)
T10 sequence: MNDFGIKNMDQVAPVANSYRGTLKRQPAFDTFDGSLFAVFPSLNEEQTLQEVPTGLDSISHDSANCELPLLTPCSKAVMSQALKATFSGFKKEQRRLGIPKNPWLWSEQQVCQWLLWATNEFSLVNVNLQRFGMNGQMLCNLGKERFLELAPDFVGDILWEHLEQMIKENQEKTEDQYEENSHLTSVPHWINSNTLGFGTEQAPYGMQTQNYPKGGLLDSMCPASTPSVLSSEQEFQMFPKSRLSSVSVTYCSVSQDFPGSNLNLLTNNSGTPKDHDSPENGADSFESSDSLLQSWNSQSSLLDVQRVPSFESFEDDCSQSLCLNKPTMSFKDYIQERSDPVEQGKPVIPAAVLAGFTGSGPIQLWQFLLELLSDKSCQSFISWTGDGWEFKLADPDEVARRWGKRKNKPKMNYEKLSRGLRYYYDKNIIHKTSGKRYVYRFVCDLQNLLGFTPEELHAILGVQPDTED
In short: as §1

ETV7 = molecular target: T11, ETV7 (Homo sapiens, UniProt Q9Y603 1-341)
T11 sequence: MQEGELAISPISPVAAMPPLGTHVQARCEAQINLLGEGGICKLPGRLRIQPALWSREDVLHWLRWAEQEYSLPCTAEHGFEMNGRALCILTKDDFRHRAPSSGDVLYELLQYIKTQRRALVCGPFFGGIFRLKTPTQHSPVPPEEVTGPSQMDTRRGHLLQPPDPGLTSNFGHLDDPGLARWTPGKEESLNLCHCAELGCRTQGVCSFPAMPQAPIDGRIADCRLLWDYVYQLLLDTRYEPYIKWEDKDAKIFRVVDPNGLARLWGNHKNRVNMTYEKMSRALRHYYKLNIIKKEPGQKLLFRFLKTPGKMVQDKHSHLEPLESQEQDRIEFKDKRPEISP
In short: as §1

ETV3 = molecular target: T12, ETV3 (Homo sapiens, UniProt P41162-2 1-143)
T12 sequence: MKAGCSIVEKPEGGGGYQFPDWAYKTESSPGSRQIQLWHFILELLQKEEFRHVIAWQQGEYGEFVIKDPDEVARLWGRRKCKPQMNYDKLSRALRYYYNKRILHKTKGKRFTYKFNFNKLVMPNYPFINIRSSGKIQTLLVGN
In short: as §1

ETV6 = ETV6 (Homo sapiens, UniProt P41212 1-452)
In short: as §1

ELF4, sequence (Q99607 whole entry): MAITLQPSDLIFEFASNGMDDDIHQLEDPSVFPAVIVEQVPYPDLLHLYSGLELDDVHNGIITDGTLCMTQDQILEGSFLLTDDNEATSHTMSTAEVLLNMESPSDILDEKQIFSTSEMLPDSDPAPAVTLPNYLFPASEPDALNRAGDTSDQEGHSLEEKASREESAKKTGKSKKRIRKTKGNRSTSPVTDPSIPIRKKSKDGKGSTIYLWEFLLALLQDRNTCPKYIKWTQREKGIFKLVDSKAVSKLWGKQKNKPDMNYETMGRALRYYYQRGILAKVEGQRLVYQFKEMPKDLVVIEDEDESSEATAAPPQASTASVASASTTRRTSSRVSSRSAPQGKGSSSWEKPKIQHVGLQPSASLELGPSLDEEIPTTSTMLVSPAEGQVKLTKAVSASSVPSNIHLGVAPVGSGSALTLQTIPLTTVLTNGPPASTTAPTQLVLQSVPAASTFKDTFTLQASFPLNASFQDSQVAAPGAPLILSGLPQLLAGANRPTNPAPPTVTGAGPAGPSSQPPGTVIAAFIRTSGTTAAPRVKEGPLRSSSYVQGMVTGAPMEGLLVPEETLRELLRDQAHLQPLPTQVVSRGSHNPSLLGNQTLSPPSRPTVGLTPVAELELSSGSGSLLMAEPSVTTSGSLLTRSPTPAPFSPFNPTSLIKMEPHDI
ETV6, sequence (P41212 whole entry): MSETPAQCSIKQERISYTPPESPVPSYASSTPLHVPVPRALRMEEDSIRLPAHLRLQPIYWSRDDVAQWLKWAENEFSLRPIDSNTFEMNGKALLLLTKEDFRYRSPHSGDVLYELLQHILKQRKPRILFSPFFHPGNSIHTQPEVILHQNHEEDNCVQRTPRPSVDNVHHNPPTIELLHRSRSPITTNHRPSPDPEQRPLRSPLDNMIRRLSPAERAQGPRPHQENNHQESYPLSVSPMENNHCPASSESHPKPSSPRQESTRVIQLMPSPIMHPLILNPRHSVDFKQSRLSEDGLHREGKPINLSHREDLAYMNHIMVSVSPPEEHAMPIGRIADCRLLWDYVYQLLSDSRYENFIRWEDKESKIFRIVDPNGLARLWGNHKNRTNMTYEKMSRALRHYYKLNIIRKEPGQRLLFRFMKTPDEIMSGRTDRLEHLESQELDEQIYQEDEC
SPIB, sequence (Q01892 whole entry): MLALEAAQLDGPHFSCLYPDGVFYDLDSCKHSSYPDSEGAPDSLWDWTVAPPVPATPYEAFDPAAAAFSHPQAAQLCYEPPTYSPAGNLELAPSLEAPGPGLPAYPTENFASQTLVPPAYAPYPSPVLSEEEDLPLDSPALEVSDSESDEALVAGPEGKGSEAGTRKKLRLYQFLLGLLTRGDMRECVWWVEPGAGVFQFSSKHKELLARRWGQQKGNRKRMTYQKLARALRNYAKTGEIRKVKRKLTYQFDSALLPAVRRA
ETV5, sequence (P41161 whole entry): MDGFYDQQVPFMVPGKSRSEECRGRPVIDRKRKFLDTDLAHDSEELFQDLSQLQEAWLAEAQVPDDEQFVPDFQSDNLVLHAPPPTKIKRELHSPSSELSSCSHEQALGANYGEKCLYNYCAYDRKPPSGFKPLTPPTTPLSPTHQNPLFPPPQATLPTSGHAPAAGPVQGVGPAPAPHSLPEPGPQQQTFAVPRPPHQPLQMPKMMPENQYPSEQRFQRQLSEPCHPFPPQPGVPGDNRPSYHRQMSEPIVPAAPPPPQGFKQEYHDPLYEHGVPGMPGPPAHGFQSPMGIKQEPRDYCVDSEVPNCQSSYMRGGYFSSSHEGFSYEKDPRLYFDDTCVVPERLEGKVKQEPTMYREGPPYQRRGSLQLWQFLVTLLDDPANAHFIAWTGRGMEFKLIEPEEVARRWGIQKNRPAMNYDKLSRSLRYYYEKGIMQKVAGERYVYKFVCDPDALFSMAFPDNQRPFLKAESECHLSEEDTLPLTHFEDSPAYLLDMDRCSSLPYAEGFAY
ETV1, sequence (P50549 whole entry): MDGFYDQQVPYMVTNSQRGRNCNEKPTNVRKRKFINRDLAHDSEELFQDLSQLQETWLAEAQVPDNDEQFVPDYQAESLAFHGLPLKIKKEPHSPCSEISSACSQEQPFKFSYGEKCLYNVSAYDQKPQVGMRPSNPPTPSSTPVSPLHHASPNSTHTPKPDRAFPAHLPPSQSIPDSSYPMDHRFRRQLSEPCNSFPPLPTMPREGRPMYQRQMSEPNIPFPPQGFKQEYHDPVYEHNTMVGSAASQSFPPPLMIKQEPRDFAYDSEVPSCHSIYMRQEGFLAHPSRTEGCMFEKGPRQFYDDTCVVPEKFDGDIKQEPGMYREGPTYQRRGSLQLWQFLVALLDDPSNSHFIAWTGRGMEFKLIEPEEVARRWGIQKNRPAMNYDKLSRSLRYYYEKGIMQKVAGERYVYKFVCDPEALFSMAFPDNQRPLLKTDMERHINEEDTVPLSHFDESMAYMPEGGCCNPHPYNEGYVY
ELF1, sequence (P32519 whole entry): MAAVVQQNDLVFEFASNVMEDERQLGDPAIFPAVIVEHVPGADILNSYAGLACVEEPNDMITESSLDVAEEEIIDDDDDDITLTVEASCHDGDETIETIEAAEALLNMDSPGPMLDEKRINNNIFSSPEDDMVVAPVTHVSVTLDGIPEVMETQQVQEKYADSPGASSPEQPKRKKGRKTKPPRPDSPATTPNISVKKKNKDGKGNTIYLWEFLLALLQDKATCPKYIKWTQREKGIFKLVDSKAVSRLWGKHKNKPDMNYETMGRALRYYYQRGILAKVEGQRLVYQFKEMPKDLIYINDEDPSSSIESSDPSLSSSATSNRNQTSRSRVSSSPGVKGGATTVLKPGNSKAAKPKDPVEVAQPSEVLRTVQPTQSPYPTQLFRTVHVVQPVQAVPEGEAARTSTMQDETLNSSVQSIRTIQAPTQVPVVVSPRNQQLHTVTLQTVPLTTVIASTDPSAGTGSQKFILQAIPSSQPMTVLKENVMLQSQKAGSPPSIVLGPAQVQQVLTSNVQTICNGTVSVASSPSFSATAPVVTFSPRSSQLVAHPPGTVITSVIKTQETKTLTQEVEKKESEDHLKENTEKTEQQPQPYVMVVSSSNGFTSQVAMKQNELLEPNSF

In the case of TAACCG, the binding signal (FLI1) is reported as 1.06 fold enrichment (6-mer frequency, TF over GST control), the binding signal (ELK1) is reported as 1.05 fold enrichment (6-mer frequency, TF over GST control) and the binding signal (ERG) is reported as 1.06 fold enrichment (6-mer frequency, TF over GST control). The binding signal (ELF1) was 1.1 fold enrichment (6-mer frequency, TF over GST control), the binding signal (EHF) was 1.06 fold enrichment (6-mer frequency, TF over GST control) and the binding signal (SPIB) was 1.18 fold enrichment (6-mer frequency, TF over GST control). The binding signal (ELK3) was 1.13 fold enrichment (6-mer frequency, TF over GST control), the binding signal (ETV5) was 1.07 fold enrichment (6-mer frequency, TF over GST control) and the binding signal (ELF4) was 1.06 fold enrichment (6-mer frequency, TF over GST control). The binding signal (ETV2) was 1.2 fold enrichment (6-mer frequency, TF over GST control), the binding signal (ELF3) was 1.04 fold enrichment (6-mer frequency, TF over GST control) and the binding signal (ETV1) was 1.09 fold enrichment (6-mer frequency, TF over GST control). For the same sequence, the binding signal (ERF) was 1.12 fold enrichment (6-mer frequency, TF over GST control), the binding signal (ETV3L) was 1.08 fold enrichment (6-mer frequency, TF over GST control) and the binding signal (ETS2) was 1.07 fold enrichment (6-mer frequency, TF over GST control). For the same sequence, the binding signal (ETV7) was 1.02 fold enrichment (6-mer frequency, TF over GST control), the binding signal (ETV3) was 1.09 fold enrichment (6-mer frequency, TF over GST control) and the binding signal (ETV6) was 1.08 fold enrichment (6-mer frequency, TF over GST control).

Source: article PMC7862700, “An all-to-all approach to the identification of sequence-specific readers for epigenetic DNA modifications on cytosine”
